# In PubChem BioAssay (EPA / NIEHS):
# Records with an inconclusive call do not appear. The source made the active and inactive calls. Rule for the calls, unless noted: active = hit-call score of the fitted dose curve at least 0.9, where 1 is the maximum; inconclusive = response in the unintended direction; inactive = score below 0.9. Peptide text beside a SMILES is read from it.
# How the values were obtained:
# [1] = ATG_TCF_b_cat_CIS: Attagene CIS-FACTORIAL HepG2 Assay for human T-Cell-Factor with beta-catenin (TCF/b-cat) (AID 2282965; active = hit-call score of the fitted dose curve at least 0.9, where 1 is the maximum; inactive = score below 0.9); conditions: HepG2 TCF/beta-catenin cis-reporter transcription, actives raise or lower the signal
# Outline: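 HepG2 cells transiently transfected with cis-promoter-driven multiplexed reporter units; reporter mRNA measured 24 h after dosing by RT-PCR, FAM labelling, HpaI digestion and capillary electrophoresis. Bidirectional fitting relative to DMSO baseline.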
# [2] = ATG_TAL_CIS: Attagene CIS-FACTORIAL HepG2 Assay for human TAL Basal Promoter (AID 2282966; active = hit-call score of the fitted dose curve at least 0.9, where 1 is the maximum; inactive = score below 0.9;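 note: background control endpoint measuring basal TAL promoter reporter mRNA not a specific factor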); conditions: HepG2 Attagene cis-factorial TAL promoter reporter; actives raise or lower the signal
# Outline: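 Endogenous transcription-factor activity is sensed in HepG2 cells through transfected cis-promoter reporter constructs. After 24 h dosing, reporter transcripts are quantified by RT-PCR and capillary electrophoresis. Gain or loss of signal is fitted relative to DMSO.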
# [3] = ATG_TGFb_CIS: Attagene CIS-FACTORIAL HepG2 Assay for human Transforming Growth Factor (TGF) (AID 2282967; active = hit-call score of the fitted dose curve at least 0.9, where 1 is the maximum; inactive = score below 0.9); conditions: HepG2 Attagene CIS TGFb reporter, mRNA transcription; actives raise or lower the signal
# Outline: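 Endogenous TGFB1-linked transcription factor activity read as reporter mRNA via RT-PCR and capillary electrophoresis, 24 h after dosing transiently transfected HepG2 cells. Gain or loss of signal fitted relative to DMSO.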
# [4] = molecular target: Estrogen receptor (Homo sapiens) (UniProt P03372); test: ATG_ERa_TRANS: Attagene TRANS-FACTORIAL HepG2 Assay for human Estrogen Receptor alpha (ERa) (AID 2282970); conditions: HepG2 Attagene TRANS ERa GAL4 reporter, mRNA
# Estrogen receptor (Homo sapiens), sequence (P03372 whole entry, looked up, the tested form may be a part): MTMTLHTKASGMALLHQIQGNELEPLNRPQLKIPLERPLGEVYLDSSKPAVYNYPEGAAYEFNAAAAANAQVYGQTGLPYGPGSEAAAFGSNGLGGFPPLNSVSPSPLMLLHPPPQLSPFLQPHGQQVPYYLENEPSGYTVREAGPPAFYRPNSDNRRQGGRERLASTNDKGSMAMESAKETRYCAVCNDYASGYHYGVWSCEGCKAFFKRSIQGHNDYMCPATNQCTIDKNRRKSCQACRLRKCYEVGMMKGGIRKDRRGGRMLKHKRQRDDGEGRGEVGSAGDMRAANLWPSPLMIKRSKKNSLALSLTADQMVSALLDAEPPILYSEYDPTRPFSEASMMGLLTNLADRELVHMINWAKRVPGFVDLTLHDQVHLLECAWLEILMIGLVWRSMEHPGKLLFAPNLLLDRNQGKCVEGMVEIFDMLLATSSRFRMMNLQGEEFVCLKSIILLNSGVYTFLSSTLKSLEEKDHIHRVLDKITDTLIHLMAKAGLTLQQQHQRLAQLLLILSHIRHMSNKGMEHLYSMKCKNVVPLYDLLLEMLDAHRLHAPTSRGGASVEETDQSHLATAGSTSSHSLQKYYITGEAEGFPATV
# Outline: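 Transfected HepG2 cells carrying GAL4-UAS-driven reporter units were dosed for 24 hours. Total RNA was reverse-transcribed, reporter sequences PCR-amplified, FAM-labelled, HpaI-digested and resolved by capillary electrophoresis. Increases over DMSO control defined activity.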
# [5] = molecular target: X-box-binding protein 1 (Homo sapiens) (UniProt P17861); test: ATG_Xbp1_CIS: Attagene CIS-FACTORIAL HepG2 Assay for human X-box Binding Protein 1 (XBP1) (AID 2282972; active = hit-call score of the fitted dose curve at least 0.9, where 1 is the maximum; inactive = score below 0.9); conditions: HepG2 XBP1 cis-element reporter, Attagene multiplex; actives raise or lower the signal
# X-box-binding protein 1 (Homo sapiens), sequence (P17861 whole entry, looked up): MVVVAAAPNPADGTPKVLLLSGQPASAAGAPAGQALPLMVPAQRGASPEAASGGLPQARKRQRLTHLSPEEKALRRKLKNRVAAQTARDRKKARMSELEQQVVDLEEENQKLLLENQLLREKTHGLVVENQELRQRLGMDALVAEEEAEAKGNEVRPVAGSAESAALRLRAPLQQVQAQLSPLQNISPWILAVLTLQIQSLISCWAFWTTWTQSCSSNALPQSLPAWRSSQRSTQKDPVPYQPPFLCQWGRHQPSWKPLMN
# Outline: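 Reporter transcripts were quantified by RT-PCR with fluorescent primer extension and capillary electrophoresis after 24 h chemical exposure. Cells: transiently transfected HepG2 carrying cis-regulated reporter constructs; data fitted bidirectionally relative to DMSO.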
# [6] = molecular target: Oxysterols receptor LXR-beta (Homo sapiens) (UniProt P55055); test: ATG_LXRb_TRANS: Attagene TRANS-FACTORIAL HepG2 Assay for human Liver X Receptor beta (LXRb) (AID 2282981); conditions: HepG2 Attagene TRANS GAL4-LXRb reporter, mRNA
# Oxysterols receptor LXR-beta (Homo sapiens), sequence (P55055 whole entry, looked up, the tested form may be a part): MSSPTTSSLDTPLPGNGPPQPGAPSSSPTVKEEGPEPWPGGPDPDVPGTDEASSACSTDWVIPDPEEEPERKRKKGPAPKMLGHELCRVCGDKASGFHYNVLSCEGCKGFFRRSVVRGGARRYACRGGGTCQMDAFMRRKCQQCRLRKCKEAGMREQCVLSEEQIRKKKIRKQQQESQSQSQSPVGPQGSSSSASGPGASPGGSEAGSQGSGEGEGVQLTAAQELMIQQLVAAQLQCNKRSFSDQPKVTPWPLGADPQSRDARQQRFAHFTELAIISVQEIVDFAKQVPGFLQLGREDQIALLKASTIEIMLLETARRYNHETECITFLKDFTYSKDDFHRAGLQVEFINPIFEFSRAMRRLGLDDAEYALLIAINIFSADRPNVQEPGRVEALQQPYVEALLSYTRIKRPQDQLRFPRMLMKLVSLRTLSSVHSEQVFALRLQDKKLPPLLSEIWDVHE
# Outline: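 Readout: fluorescent reporter mRNA fragments resolved by capillary electrophoresis after RT-PCR. System: transiently transfected human HepG2, exogenous LXRb-Gal4 chimera driving GAL4-UAS reporter, 24 h dosing. Activity fitted upward against DMSO baseline.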
# [7] = molecular target: Hepatocyte nuclear factor 4-alpha (Homo sapiens) (UniProt P41235); test: ATG_HNF4a_TRANS: Attagene TRANS-FACTORIAL HepG2 Assay for human Hepatocyte Nuclear Factor 4 alpha (HNF4a) (AID 2282982); conditions: HepG2 HNF4a transactivation reporter, mRNA readout
# Hepatocyte nuclear factor 4-alpha (Homo sapiens), sequence (P41235 whole entry, looked up): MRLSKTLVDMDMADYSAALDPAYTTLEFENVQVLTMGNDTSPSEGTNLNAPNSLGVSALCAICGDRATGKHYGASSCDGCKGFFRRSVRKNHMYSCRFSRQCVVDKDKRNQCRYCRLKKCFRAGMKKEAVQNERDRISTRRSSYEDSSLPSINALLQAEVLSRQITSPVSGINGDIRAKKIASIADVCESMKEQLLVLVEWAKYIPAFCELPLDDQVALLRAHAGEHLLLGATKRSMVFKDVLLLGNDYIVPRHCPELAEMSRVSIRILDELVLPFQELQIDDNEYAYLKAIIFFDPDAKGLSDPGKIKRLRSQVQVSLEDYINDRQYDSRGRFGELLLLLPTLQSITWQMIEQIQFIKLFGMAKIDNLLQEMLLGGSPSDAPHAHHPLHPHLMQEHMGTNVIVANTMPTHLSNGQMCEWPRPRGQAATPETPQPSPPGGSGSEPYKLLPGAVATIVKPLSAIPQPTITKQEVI
# Outline: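 Transient MRTU transfection of HepG2, 24 h dosing. Readout: reporter mRNA via RT-PCR + capillary electrophoresis, fluorescence; activity fit upward relative to DMSO control.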
# [8] = ATG_M_06_TRANS: Attagene TRANS-FACTORIAL HepG2 Assay for M06 Transcription Factor (Internal Marker) (AID 2282983); conditions: HepG2 Attagene TRANS M06 internal marker reporter
# Outline: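 Human liver HepG2 cells bearing transiently transfected chimeric NR-GAL4 reporter units were treated with chemicals for 24 h. Total RNA was reverse-transcribed, reporter sequences amplified and labelled, then quantified by capillary electrophoresis. Activity was fitted upward relative to DMSO.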
# [9] = molecular target: Nuclear receptor subfamily 4 group A member 2 (Homo sapiens) (UniProt P43354); test: ATG_NURR1_TRANS: Attagene TRANS-FACTORIAL HepG2 Assay for human Nuclear Receptor Related Protein 1 (NURR1) (AID 2282985); conditions: HepG2 Attagene TRANS reporter, mRNA readout
# Nuclear receptor subfamily 4 group A member 2 (Homo sapiens), sequence (P43354 whole entry, looked up, the tested form may be a part): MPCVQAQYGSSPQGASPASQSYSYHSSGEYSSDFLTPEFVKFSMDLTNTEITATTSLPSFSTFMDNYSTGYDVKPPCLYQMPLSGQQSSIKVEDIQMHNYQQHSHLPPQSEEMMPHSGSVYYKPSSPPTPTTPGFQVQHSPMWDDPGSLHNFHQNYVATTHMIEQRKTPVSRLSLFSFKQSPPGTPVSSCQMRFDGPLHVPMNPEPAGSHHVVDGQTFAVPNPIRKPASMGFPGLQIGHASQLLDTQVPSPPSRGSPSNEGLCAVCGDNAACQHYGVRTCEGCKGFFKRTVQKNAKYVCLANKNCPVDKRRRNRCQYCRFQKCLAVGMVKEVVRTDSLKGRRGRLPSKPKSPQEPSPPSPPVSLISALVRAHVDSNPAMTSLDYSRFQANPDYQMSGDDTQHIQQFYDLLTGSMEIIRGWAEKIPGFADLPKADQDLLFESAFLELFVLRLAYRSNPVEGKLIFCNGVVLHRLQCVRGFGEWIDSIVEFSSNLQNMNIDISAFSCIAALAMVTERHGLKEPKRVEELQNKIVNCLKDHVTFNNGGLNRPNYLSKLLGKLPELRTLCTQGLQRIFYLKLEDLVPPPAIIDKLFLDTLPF
# Outline: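 Read-out: reporter mRNA induction by RT-PCR plus capillary electrophoresis with fluorescence detection, after 24 h dosing of transfected HepG2 cells. Exogenous NR-Gal4 chimera activity drives GAL4-UAS reporter; activity fitted upward versus DMSO.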
# [10] = molecular target: Transcriptional activator Myb (Homo sapiens) (UniProt P10242); test: ATG_Myb_CIS: Attagene CIS-FACTORIAL HepG2 Assay for human Myeloblastosis (Myb) Proto-Oncogene Transcription Factor (AID 2282986; active = hit-call score of the fitted dose curve at least 0.9, where 1 is the maximum; inactive = score below 0.9); conditions: HepG2 Attagene CIS-FACTORIAL Myb reporter transcription; actives raise or lower the signal
# Transcriptional activator Myb (Homo sapiens), sequence (P10242 whole entry, looked up): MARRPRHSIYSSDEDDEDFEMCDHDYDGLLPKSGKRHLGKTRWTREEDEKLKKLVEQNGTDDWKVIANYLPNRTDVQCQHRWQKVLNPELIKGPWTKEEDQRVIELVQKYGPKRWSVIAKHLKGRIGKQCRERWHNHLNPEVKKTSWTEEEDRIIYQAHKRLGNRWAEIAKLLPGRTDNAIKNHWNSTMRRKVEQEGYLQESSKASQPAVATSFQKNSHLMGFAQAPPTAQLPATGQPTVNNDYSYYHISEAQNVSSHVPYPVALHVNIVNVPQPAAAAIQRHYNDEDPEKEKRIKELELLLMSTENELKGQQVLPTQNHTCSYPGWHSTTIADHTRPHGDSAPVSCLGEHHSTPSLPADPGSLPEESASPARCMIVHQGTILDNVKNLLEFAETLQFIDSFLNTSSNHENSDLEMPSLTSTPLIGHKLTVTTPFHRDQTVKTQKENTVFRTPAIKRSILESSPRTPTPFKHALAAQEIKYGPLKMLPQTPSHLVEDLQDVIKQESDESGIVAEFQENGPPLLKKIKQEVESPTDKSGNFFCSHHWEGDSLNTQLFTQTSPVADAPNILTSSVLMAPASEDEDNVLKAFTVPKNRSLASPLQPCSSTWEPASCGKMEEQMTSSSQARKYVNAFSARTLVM
# Outline: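 Fluorescence signals from capillary electrophoresis of RT-PCR-amplified reporter cDNA give the read-out. Cells: HepG2 transfected with multiple cis-regulated reporter units. Exposure lasts 24 hours; DMSO defines baseline for gain or loss of signal.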
# [11] = ATG_VDRE_CIS: Attagene CIS-FACTORIAL HepG2 Assay for human Vitamin D Receptor Element (VDRE) (AID 2282968; active = hit-call score of the fitted dose curve at least 0.9, where 1 is the maximum; inactive = score below 0.9); conditions: HepG2 VDRE cis-reporter transcription, actives raise or lower the signal
# Outline: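 Transient MRTU transfection of HepG2, 24 h compound exposure. Readout: reporter transcripts via RT-PCR and capillary electrophoresis, fluorescence. Bidirectional fit vs DMSO.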
# [12] = ATG_M_19_TRANS: Attagene TRANS-FACTORIAL HepG2 Assay for M19 Transcription Factor (Internal Marker) (AID 2282974); conditions: HepG2 Attagene TRANS-FACTORIAL M19 internal marker reporter
# Outline: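 Measured here: internal-marker reporter transcript from HepG2 cells transfected with MRTUs, harvested at 24 h. cDNA PCR products were 6-FAM labelled by primer extension, cut with HpaI for 2 h at 37 C, and resolved by CE.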
# [13] = ATG_GAL4_TRANS: Attagene TRANS-FACTORIAL HepG2 Assay for GAL4 (Internal Marker) (AID 2282976); conditions: HepG2 Attagene TRANS GAL4 internal marker reporter
# Outline: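 Fluorescence from capillary electrophoresis of labelled RT-PCR products quantifies reporter mRNA induction after 24 h dosing of HepG2 cells carrying transfected GAL4-UAS reporter transcription units. Vehicle DMSO serves as baseline.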
# [14] = molecular target: Oxysterols receptor LXR-alpha (Homo sapiens) (UniProt Q13133); test: ATG_LXRa_TRANS: Attagene TRANS-FACTORIAL HepG2 Assay for human Liver X Receptor alpha (LXRa) (AID 2282980); conditions: HepG2 Attagene TRANS reporter, LXRa transactivation
# Oxysterols receptor LXR-alpha (Homo sapiens), sequence (Q13133 whole entry, looked up): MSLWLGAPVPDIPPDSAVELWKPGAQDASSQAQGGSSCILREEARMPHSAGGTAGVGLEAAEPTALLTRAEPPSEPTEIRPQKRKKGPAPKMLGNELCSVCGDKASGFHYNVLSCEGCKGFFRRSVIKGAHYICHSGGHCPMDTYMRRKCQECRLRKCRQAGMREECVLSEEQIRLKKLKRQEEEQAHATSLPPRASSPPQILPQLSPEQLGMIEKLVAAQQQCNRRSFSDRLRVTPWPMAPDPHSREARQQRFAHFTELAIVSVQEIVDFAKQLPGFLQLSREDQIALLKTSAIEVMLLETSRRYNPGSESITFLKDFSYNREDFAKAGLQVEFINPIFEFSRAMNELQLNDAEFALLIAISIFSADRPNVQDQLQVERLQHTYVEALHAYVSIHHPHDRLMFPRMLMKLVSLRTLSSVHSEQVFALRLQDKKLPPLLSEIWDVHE
# Outline: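 Transient HepG2 transfectants, 24 h dosing, RT-PCR/CE mRNA reporter quantitation; gain-of-signal vs DMSO.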
# [15] = molecular target: Steroid hormone receptor ERR1 (Homo sapiens) (UniProt P11474); test: ATG_ERRa_TRANS: Attagene TRANS-FACTORIAL HepG2 Assay for human Estrogen-Related Receptor alpha (ERRa) (AID 2282971); conditions: HepG2 Attagene TRANS reporter, ERRa transactivation
# Outline: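 HepG2 cells were transiently transfected with multiple GAL4-UAS reporter units, then dosed with compound for 24 h. Total RNA was reverse-transcribed, reporter cDNA PCR-amplified and fluorescently labelled, and fragments resolved by capillary electrophoresis; induction was compared with DMSO.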
# [16] = molecular target: Estrogen-related receptor gamma (Homo sapiens) (UniProt P62508); test: ATG_ERRg_TRANS: Attagene TRANS-FACTORIAL HepG2 Assay for human Estrogen-Related Receptor gamma (ERRg) (AID 2282977); conditions: HepG2 Attagene TRANS reporter, ERRg transactivation;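 note: hits increase reporter signal over DMSO so potencies reflect activators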
# Outline: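 Exogenous NR-Gal4 chimera activity was assessed in HepG2 cells bearing transfected GAL4-UAS reporters. After 24 h dosing, total RNA underwent RT-PCR, fluorescent primer extension and HpaI digestion before capillary electrophoresis, with gain of signal scored against DMSO.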
# [17] = molecular target: Glucocorticoid receptor (Homo sapiens) (UniProt P04150); test: ATG_GR_TRANS: Attagene TRANS-FACTORIAL HepG2 Assay for human Glucocorticoid Receptor (GR) (AID 2282978); conditions: HepG2 Attagene TRANS GR reporter, mRNA transcription;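 note: activators score as hits since higher reporter transcript over DMSO is fitted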
# Glucocorticoid receptor (Homo sapiens), sequence (P04150 whole entry, looked up, the tested form may be a part): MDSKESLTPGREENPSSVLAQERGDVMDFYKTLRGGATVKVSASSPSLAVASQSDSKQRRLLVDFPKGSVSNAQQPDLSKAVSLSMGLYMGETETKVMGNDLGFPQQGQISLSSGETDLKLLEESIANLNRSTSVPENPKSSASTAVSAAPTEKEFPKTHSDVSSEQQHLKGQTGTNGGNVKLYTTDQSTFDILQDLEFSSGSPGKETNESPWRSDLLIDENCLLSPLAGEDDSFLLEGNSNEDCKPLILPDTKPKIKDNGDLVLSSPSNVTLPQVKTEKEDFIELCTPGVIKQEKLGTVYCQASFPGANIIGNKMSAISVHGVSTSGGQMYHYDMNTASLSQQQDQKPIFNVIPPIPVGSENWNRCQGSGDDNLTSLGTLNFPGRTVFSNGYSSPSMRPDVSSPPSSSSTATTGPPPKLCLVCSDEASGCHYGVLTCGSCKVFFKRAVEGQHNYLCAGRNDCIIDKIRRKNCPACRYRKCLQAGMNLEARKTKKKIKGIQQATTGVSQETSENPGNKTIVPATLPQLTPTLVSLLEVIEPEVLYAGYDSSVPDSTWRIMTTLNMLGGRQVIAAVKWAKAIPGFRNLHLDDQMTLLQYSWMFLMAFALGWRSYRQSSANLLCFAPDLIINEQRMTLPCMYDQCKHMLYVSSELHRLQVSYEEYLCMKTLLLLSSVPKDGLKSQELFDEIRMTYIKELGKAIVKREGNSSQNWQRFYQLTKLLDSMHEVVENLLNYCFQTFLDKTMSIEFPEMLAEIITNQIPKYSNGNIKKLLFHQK
# Outline: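 Measurement of GAL4-UAS-driven reporter mRNA in human HepG2 liver cells 24 h post-dosing, using RT-PCR with fluorescent labelling and capillary electrophoresis; the transfected constructs report exogenous NR-GAL4 chimera activity, fitted upward against DMSO.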
# [18] = ATG_M_32_TRANS: Attagene TRANS-FACTORIAL HepG2 Assay for M32 Transcription Factor (Internal Marker) (AID 2282984); conditions: HepG2 Attagene TRANS M32 internal marker reporter;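 note: transcript level of a background control reporter unit measured by RT-PCR and capillary electrophoresis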
# Outline: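 Read-out: fluorescent reporter cDNA fragments resolved by capillary electrophoresis after RT-PCR of total RNA. Transfected HepG2 cells were exposed to chemical for 24 h. Activity scored in the positive direction relative to DMSO.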
# [19] = molecular target: Nuclear receptor subfamily 1 group I member 3 (Homo sapiens) (UniProt Q14994); test: ATG_CAR_TRANS: Attagene TRANS-FACTORIAL HepG2 Assay for human Constitutive Androstane Receptor (CAR) (AID 2282969); conditions: HepG2 Attagene TRANS-FACTORIAL CAR reporter;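 note: activators raise reporter mRNA above DMSO so AC50 marks induction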
# Outline: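 Transiently transfected HepG2, multiplex TRANS reporters (CAR-Gal4 chimera driving GAL4-UAS reporter). 24 h dosing. Readout: reporter transcript by RT-PCR + capillary electrophoresis, fluorescence intensity; positive direction vs DMSO.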
# [20] = molecular target: Bile acid receptor (Homo sapiens) (UniProt Q96RI1); test: ATG_FXR_TRANS: Attagene TRANS-FACTORIAL HepG2 Assay for Farnesoid X Receptor (FXR) (AID 2282979); conditions: HepG2 Attagene TRANS FXR-GAL4 reporter transcription;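 note: hits raise reporter mRNA above DMSO so AC50 marks FXR activation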
# Bile acid receptor (Homo sapiens), sequence (Q96RI1 whole entry, looked up, the tested form may be a part): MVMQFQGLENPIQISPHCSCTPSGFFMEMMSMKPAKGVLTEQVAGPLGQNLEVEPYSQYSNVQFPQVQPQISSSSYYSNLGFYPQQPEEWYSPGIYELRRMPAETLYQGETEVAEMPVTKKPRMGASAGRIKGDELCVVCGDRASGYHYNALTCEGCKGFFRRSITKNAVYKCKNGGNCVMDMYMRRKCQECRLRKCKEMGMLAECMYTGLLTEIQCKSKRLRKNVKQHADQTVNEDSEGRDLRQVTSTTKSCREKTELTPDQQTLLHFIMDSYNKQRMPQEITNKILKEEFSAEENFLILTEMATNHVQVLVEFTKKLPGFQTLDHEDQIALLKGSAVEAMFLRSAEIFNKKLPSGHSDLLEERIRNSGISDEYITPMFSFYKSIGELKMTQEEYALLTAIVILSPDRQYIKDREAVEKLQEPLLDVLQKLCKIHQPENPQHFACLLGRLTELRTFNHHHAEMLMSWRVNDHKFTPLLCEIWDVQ
# Outline: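 Chimeric FXR-GAL4 activity in transiently transfected human HepG2 liver cells is scored as induction of reporter mRNA after 24 h of dosing. Detection uses RT-PCR with fluorescent labelling and capillary electrophoresis, with DMSO serving as baseline.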
compound,measurement,setting,value
O=C(O)CCCC(=O)O,outcome,[1],inactive
same,outcome,[2],inactive
same,outcome,[3],inactive
same,outcome,[4],inactive
same,outcome,[5],inactive
same,outcome,[6],inactive
same,outcome,[7],inactive
same,outcome,[8],inactive
same,outcome,[9],inactive
same,outcome,[10],inactive
Nc1ccc(Cl)c(N)c1,outcome,[1],inactive
same,outcome,[2],inactive
same,outcome,[11],inactive
same,outcome,[4],inactive
same,outcome,[5],inactive
same,outcome,[12],inactive
same,outcome,[13],inactive
same,outcome,[14],inactive
same,outcome,[9],inactive
same,outcome,[10],inactive
O=C(O)c1cc(O)c2ccccc2c1O,outcome,[1],inactive
same,AC50,[2],51.6 µM (active)
same,outcome,[4],inactive
same,outcome,[15],inactive
same,outcome,[5],inactive
same,outcome,[16],inactive
same,outcome,[17],inactive
same,outcome,[14],inactive
same,outcome,[6],inactive
same,outcome,[7],inactive
same,outcome,[8],inactive
same,outcome,[18],inactive
same,AC50,[9],1.1 µM (active)
same,AC50,[10],57.4 µM (active)
CCOC(=O)c1ccccc1C,outcome,[1],inactive
same,outcome,[2],inactive
same,outcome,[3],inactive
same,outcome,[5],inactive
same,outcome,[6],inactive
same,outcome,[8],inactive
same,outcome,[9],inactive
same,outcome,[10],inactive
CC(C)(CO)COC(=O)C(C)(C)CO,outcome,[1],inactive
same,outcome,[2],inactive
same,outcome,[11],inactive
same,outcome,[4],inactive
same,outcome,[15],inactive
same,outcome,[5],inactive
same,outcome,[12],inactive
same,outcome,[13],inactive
same,outcome,[17],inactive
same,outcome,[14],inactive
same,outcome,[6],inactive
same,outcome,[7],inactive
same,outcome,[18],inactive
same,outcome,[10],inactive
CCCSSCCC,outcome,[1],inactive
same,outcome,[2],inactive
same,outcome,[11],inactive
same,outcome,[19],inactive
same,outcome,[4],inactive
same,outcome,[5],inactive
same,outcome,[13],inactive
same,outcome,[17],inactive
same,outcome,[7],inactive
same,outcome,[8],inactive
same,outcome,[18],inactive
same,outcome,[9],inactive
same,outcome,[10],inactive
Cc1ccccc1CCO,outcome,[1],inactive
same,outcome,[2],inactive
same,outcome,[3],inactive
same,outcome,[5],inactive
same,outcome,[12],inactive
same,outcome,[20],inactive
same,outcome,[7],inactive
same,outcome,[18],inactive
same,outcome,[10],inactive
CC(=O)c1ccc(S(=O)(=O)NC(=O)NC2CCCCC2)cc1,outcome,[1],inactive
same,outcome,[2],inactive
same,outcome,[3],inactive
same,outcome,[5],inactive
same,outcome,[12],inactive
same,outcome,[17],inactive
same,outcome,[9],inactive
same,outcome,[10],inactive
CCC(C)c1ccccc1 (stereo not drawn),outcome,[1],inactive
same,outcome,[2],inactive
same,outcome,[11],inactive
same,outcome,[5],inactive
same,outcome,[12],inactive
same,outcome,[13],inactive
same,outcome,[20],inactive
same,outcome,[14],inactive
same,outcome,[6],inactive
same,outcome,[7],inactive
same,outcome,[8],inactive
same,outcome,[18],inactive
same,outcome,[10],inactive
CCOc1ccc(NC(N)=O)cc1,outcome,[1],inactive
same,outcome,[2],inactive
same,outcome,[11],inactive
same,outcome,[4],inactive
same,outcome,[5],inactive
same,outcome,[13],inactive
same,outcome,[17],inactive
same,outcome,[20],inactive
same,outcome,[14],inactive
same,outcome,[6],inactive
same,outcome,[7],inactive
same,outcome,[8],inactive
same,outcome,[9],inactive
same,outcome,[10],inactive
COC(=O)[C@H](Cc1ccccc1)NC(=O)[C@@H](N)CC(=O)O (H-Asp-Phe-OMe),outcome,[1],inactive
same,outcome,[2],inactive
same,outcome,[3],inactive
same,outcome,[4],inactive
same,outcome,[5],inactive
same,outcome,[14],inactive
same,outcome,[6],inactive
same,outcome,[8],inactive
same,outcome,[18],inactive
same,outcome,[10],inactive
